Consider 42 compounds from the supplement of paper PMC6953052.

± gives the standard deviation of the averaged measurements. Over roughly 1,700 compounds, “fraction of GFP-LC3-positive cells (≥5 vesicles/cell)” has its median near 0.058; the highest 2% begin near 0.59. This excerpt belongs to a sample that is enriched for the highest values.

For this experiment, the system named is CbCln3 +/+ GFP-LC3 cerebellar neuronal cells. In words: fraction of GFP-LC3-positive cells (≥5 vesicles/cell); higher = more autophagosome accumulation. In outline: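 Wild-type or mutant CbCln3 cerebellar cells stably expressing GFP-LC3 were plated at 2 × 10^3 per well in 384-well plates and received ~50 nL of compound in DMSO by pin transfer, in duplicate, for 24 h at 33 °C. Hoechst 33342 and LysoTracker Red were added for the last 30 min, after which cells were fixed in 3.2% PFA and three fields per well were imaged at 10×. CellProfiler counted GFP-LC3 vesicles per cell, and out-of-focus images were excluded. The reported value is the fraction of cells reaching a vesicle-count cutoff of 5 or more, averaged over duplicates.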
As to `CCOC(=O)C1=C(C)NC(=S)NC1c1cccc(O)c1` (configuration not stated) [Monastrol], the “fraction of GFP-LC3-positive cells” value is 0.199.
For the compound `CNC1(C)C2CCC(C2)C1(C)C.Cl` (configuration not stated) [Mecamylamine hydrochloride], the “fraction of GFP-LC3-positive cells” value came to 0.093.
The result for `CN(Cc1cnc2nc(N)nc(N)c2n1)c1ccc(C(=O)NC(CCC(=O)O)C(=O)O)cc1` (racemic) [Amethopterin (R,S)] reads 0.0411; that for `CC(=O)Oc1ccc(C(c2ccc(OC(C)=O)cc2)c2ccccn2)cc1` [Bisacodyl], 0.0605; that for `CC/C=C\C/C=C\C/C=C\C/C=C\CCCCC(=O)O` [6(Z), 9(Z), 12(Z), 15(Z)-Octadecatetraenoic acid], 0.0591.
`CC(C(=O)O)c1ccc(-c2ccccc2)c(F)c1` (configuration not stated) [Flurbiprofen]: the “fraction of GFP-LC3-positive cells” value came out at 0.0432.
With `Cl.O=C1CC2(CCCC2)CC(=O)N1CCCCN1CCN(c2ncccn2)CC1` [Buspirone hydrochloride], the “fraction of GFP-LC3-positive cells” value came to 0.0334.
The result for `CC(C)[N+]1(C)[C@@H]2CC[C@@H]1CC(OC(=O)C(CO)c1ccccc1)C2.[Br-]` (some centres not stated) [Ipratropium bromide] reads 0.0779; that for `CC[C@]12CCCN3CCc4c(n(c5ccccc45)[C@](O)(C(=O)OC)C1)[C@@H]32` [Epivincamine], 0.0608.
For `CC(=O)N(CC(O)CN(C(C)=O)c1c(I)c(C(=O)NCC(O)CO)c(I)c(C(=O)NCC(O)CO)c1I)c1c(I)c(C(=O)NCC(O)CO)c(I)c(C(=O)NCC(O)CO)c1I` (configuration not stated) [Iodixanol], the “fraction of GFP-LC3-positive cells” value is 0.0455.
For `COc1ccc2cc(C(C)C(=O)O)ccc2c1` (configuration not stated) [Naproxen] the value was 0.053.
For `CC(C)(C)C(=O)OCOC(=O)[C@@H]1N2C(=O)[C@@H](/N=C/N3CCCCCC3)[C@H]2SC1(C)C.Cl` [Pivmecillinam hydrochloride] the value was 0.0551.
On to `C[N+]1(C)CCC(OC(=O)C(O)(c2ccccc2)C2CCCC2)C1.[Br-]` (configuration not stated) [Glycopyrrolate], for which the “fraction of GFP-LC3-positive cells” value was determined as 0.0526.
As for `CCCCC/C=C\C\C=C/C=C/C=C/[C@@H](O)[C@@H](O)CCCC(=O)O`, the “fraction of GFP-LC3-positive cells” value stood at 0.0542.
Regarding `O=C(O)c1cccnc1` [Niacin], the “fraction of GFP-LC3-positive cells” value amounted to 0.0475.
On to `CC/C=C\C/C=C\C/C=C\C/C=C\C/C=C\C/C=C\CCC(=O)O`, for which the “fraction of GFP-LC3-positive cells” value came to 0.0655.
On to `CC/C=C\C/C=C\C/C=C\C/C=C\C/C=C\C/C=C\CCC(=O)O` [Docosahexaenoic acid (22:6 n-3)], for which the “fraction of GFP-LC3-positive cells” value was 0.0751.
Turning to `CC/C=C\C/C=C\C/C=C\C/C=C\C/C=C\C/C=C\CCC(=O)O` [Docosahexaenoic acid (22:6 N-3)], the “fraction of GFP-LC3-positive cells” value stood at 0.0787.
In the case of `C[C@@H]1C[C@H]2[C@@H]3CCC4=CC(=O)C=C[C@]4(C)[C@@]3(F)[C@@H](O)C[C@]2(C)[C@@]1(O)C(=O)CO` [dexamethasone], the “fraction of GFP-LC3-positive cells” value was determined as 0.0637.
For `CCCCCCCC(=O)OC[C@H](CO)OC(=O)CCCCCCC` the value was 0.0799; for `CCCCCCCC(=O)OC[C@H](CO)OC(=O)CCCCCCC` [1,2-Dioctanoyl-SN-glycerol], 0.058; for `O=c1[nH]c(=O)n([C@H]2C[C@H](O)[C@@H](CO)O2)cc1I` [Idoxuridine], 0.122.
For `CC(C)(C)NC[C@H](O)COc1nsnc1N1CCOCC1.O=C(O)/C=C\C(=O)O` [Timolol maleate salt] the value was 0.0791.
For `CSc1ccc2c(c1)N(CCC1CCCCN1C)c1ccccc1S2.Cl` (configuration not stated) [Thioridazine hydrochloride] the value was 0.103; for `O=C(CCCN1CCC(O)(c2ccc(Br)cc2)CC1)c1ccc(F)cc1` [Bromperidol], 0.0553; for `Cl.c1ccc(CN(CC2=NCCN2)c2ccccc2)cc1` [Antazoline hydrochloride], 0.048.
Take `CC(C)COCC(CN(Cc1ccccc1)c1ccccc1)N1CCCC1.Cl` (configuration not stated) [Bepridil hydrochloride]: the “fraction of GFP-LC3-positive cells” value stood at 0.0674.
Take `CC(C)COCC(CN(Cc1ccccc1)c1ccccc1)N1CCCC1` (configuration not stated): the “fraction of GFP-LC3-positive cells” value is 0.773.
In the case of `NC[C@H]1O[C@H](OC2[C@@H](N)C[C@@H](N)[C@H](O)[C@H]2O[C@@H]2O[C@H](CO)[C@@H](O)[C@H]2O)[C@H](N)[C@@H](O)[C@@H]1O.O=S(=O)(O)O` (some centres not stated) [Ribostamycin sulfate salt], the “fraction of GFP-LC3-positive cells” value worked out at 0.0446.
For `CC(C[N+](C)(C)C)OC(N)=O.[Cl-]` (configuration not stated) [Bethanechol chloride] the value was 0.0276; for `COc1cc(OC)c(C(=O)CCCN2CCCC2)c(OC)c1.Cl` [Buflomedil hydrochloride], 0.0492.
Take `Nc1ccc(S(=O)(=O)Nc2ccnn2-c2ccccc2)cc1` [Sulfaphenazole]: the “fraction of GFP-LC3-positive cells” value worked out at 0.0807.
For the compound `Cl.NCc1ccc(S(N)(=O)=O)cc1` [Mafenide hydrochloride], the “fraction of GFP-LC3-positive cells” value amounted to 0.087.
As to `CCCCOc1cc(C(=O)OCCN(CC)CC)ccc1N.Cl` [Benoxinate hydrochloride], the “fraction of GFP-LC3-positive cells” value is 0.0443.
For `C[N+](C)(C)CCCCCC[N+](C)(C)C.O.O.[Br-].[Br-]` [Hexamethonium dibromide dihydrate] the value was 0.0307; for `O=S(=O)(NCCNC/C=C/c1ccc(Br)cc1)c1cccc2cnccc12`, 0.0303 ± 0.022; for `CS(=O)(=O)Nc1ccc([N+](=O)[O-])cc1Oc1ccccc1` [Nimesulide], 0.0281.
Take `Cn1c([N+](=O)[O-])cnc1COC(N)=O` [Ronidazole]: the “fraction of GFP-LC3-positive cells” value was 0.116.
The result for `NC(=O)c1ccc(-c2nc(-c3ccc4c(c3)OCO4)c(-c3ccccn3)[nH]2)cc1` reads 0.0591.
With `CCCCC/C=C\C/C=C\CCCCCCCC(N)=O` [Linoleamide], the “fraction of GFP-LC3-positive cells” value stood at 0.0419.
For `CCCCC/C=C\C/C=C\CCCCCCCC(N)=O`, the “fraction of GFP-LC3-positive cells” value came out at 0.0698.
As for `C=C(C)[C@@H]1CC[C@]2(C(=O)O)CC[C@]3(C)[C@H](CC[C@@H]4[C@@]5(C)CC[C@H](O)C(C)(C)[C@@H]5CC[C@]43C)[C@@H]12` [Betulinic acid], the “fraction of GFP-LC3-positive cells” value came out at 0.0607.
